Only some compounds are listed: those with a hit (about 1.7% of all), similar ones and a draw of the others.
NOD2 RIPK2 PPI: blocks binding of human NOD2 to RIPK2; inhibition, % at 4.98 µM; AID 624267; CHO BLA complementation NOD2-RIPK2, CCF4 ratio; hit rate 0.38% among 360,000; in the data active = inhibition above about 21%;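 also: 0% = vehicle only and 100% = reference blocker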
ABCB6 inh 2: human ABCB6 transporter inhibition; Q9NP58; K562-ABCB6 porphyrin accumulation, flow cytometry, 1 h; active compounds read low; fluorescence ratio to DMSO, % at 10 µM; hit rate 0.19% among 360,000;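 active = fluorescence ratio to DMSO below 75%, the collection mean minus 3 SD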;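 also: signal is porphyrin accumulated inside mitochondria; 100% equals median channel fluorescence of DMSO control wells; lower ratio means ABCB6 inhibition with less porphyrin fluorescence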
Myeloid diff 2: myeloid differentiation induction. ER-HoxA9 myeloid progenitors, lysozyme-GFP differentiation, flow cytometry. hit rate 1% among 360,000. calls only at 10 µM;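 active = normalized GFP-positive differentiation at or above the plate's own cutoff, the solvent-only control mean plus 3 SD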;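 also: cells exposed to compound for four days before flow analysis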
TLR9-MyD88 block: blocks human TLR9 binding to MyD88; hit rate 0.21% among 340,000; inhibition, % at 4.98 µM; Q9NR96+Q99836; AID 504734; CHO BLA complementation TLR9-MyD88, CCF4 FRET ratio;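 active = inhibition above the mean over all tested compounds plus 3 SD, cut at about 21% in these data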;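 also: 0% = DMSO only wells and 100% = clavulanate BLA inhibitor control wells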
TLR4-MyD88 BLA: inhibitors of human TLR4-MyD88 binding; O00206+Q99836; AID 861; HeLa CL3-4 TLR4/MyD88 BLA complementation, FRET ratio; inhibition, % at 8.4 µM; hit rate 0.18% among 200,000; in the data active = inhibition above about 25%;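 also: 0% = vehicle and 100% = reference inhibitor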
ABCB6 blocker 1: human ABCB6 transporter inhibition. shares compounds with ABCB6 inh 2. K562-ABCB6 porphyrin accumulation, flow cytometry, 1 h; active compounds read low. 700 tested, under 10 active. ratio response (% of DMSO), % at 10 µM;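 active = repeat-averaged ratio response below 75% of DMSO, the collection mean minus 3 SD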;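 also: median porphyrin fluorescence at 575 nm with 488 nm excitation from mitochondria; lower ratio means less porphyrin signal so ABCB6 inhibition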
* marks the source's active call; other numbers are inactive results; i = inactive; . = not tested or not shown.

SMILES | NOD2 RIPK2 PPI | ABCB6 inh 2 | Myeloid diff 2 | TLR9-MyD88 block | TLR4-MyD88 BLA | ABCB6 blocker 1
CC1(C)CC(=O)C(C2C3=C(CC(C)(C)CC3=O)Oc3ccc4ccccc4c32)C(=O)C1 (centres undefined) | -11 | 74* | i | -2 | -4 | 102
Cc1ccc2[nH]c(=O)c(CN(Cc3cccs3)Cc3nnnn3Cc3ccccc3)cc2c1 | -2 | 40* | i | 6 | -1 | 103
COCCN(C(=O)CSc1nc2ccc(Cl)cc2[nH]1)c1c(N)n(Cc2ccccc2)c(=O)[nH]c1=O | 2 | 100 | i | -3 | . | .
O=C(Oc1ccc2c(=O)c(Oc3ccc4ccccc4c3)coc2c1)c1cncc(Br)c1 | 2 | 73* | i | 3 | 17 | 102
COc1ccc(NC2CCCN(C(=O)c3ccccc3N3CCOCC3)C2)cc1OC (centres undefined) | -9 | 95 | i | 2 | . | .
N#C/C(=C(/O)Cc1ccccc1)P(=O)(c1ccccc1)c1ccccc1 | -6 | 98 | i | 5 | . | .
CCOc1cc(/C=C2/SC(=S)NC2=O)ccc1OC(=O)c1ccco1 | 2 | 97 | i | -1 | 2 | .
CCOC(=O)C1CCN(Cc2ccc(F)c(Br)c2)CC1 | 0 | 69* | i | 0 | -1 | 99
CN(C)C1=NC[C@H](Cc2ccccc2)N1CC1CCCC1 | 0 | 72* | i | 8 | . | 98
COc1cccc(NC(=O)COC(=O)CCCC2=NS(=O)(=O)c3ccccc3N2)c1 | -1 | 14* | i | 10 | . | 102
O=C(Nc1ccc2c(c1)OCCO2)C1CCCN(S(=O)(=O)c2cnc[nH]2)C1 (centres undefined) | 0 | 103 | i | 1 | -12 | .
Cc1oc(C)c2c(=O)ccc3c(c12)OC(N)=C(C#N)C3c1ccccc1 (centres undefined) | -5 | 98 | i | 4 | 0 | .
Cn1c(CSc2ccccc2)c(C#N)c2ccccc21 | -3 | 67* | i | -3 | -2 | 99
COc1ccccc1CN(C)C(=O)C(c1ccccc1)c1ccccc1 | 5 | 73* | i | -11 | . | 100
Cc1noc(C)c1CSc1ccc(Br)cc1 | -1 | 71* | i | 0 | 5 | 100
Cc1ccc(Sc2ccc(N)cn2)cc1 | -7 | 97 | i | . | . | .
CC(O)c1cccc(NC2=CC(=O)CC(C)(C)C2)c1 (centres undefined) | -2 | 64* | i | -6 | -13 | 100
Cc1cc(C)cc(N(C(=O)c2csnn2)C(C(=O)NC2CCCC2)c2cccnc2)c1 (centres undefined) | -1 | 74* | i | -4 | . | 100
Cc1ccc(OCC(=O)Nc2ccncc2)cc1C | -13 | 74* | i | -2 | . | 99
Cc1cccc(NC(=O)C2CCN(S(=O)(=O)c3c(C)noc3/C=C/c3ccco3)CC2)n1 | 0 | 51* | i | 3 | 2 | 98
COCCCNc1ccn2nc(-c3cccc(OCc4ccccc4)c3)cc2n1 | 3 | 84 | i | . | . | .
CCOC(=O)CNC(=O)Cn1cnc2c(nnn2-c2cccc(OC)c2)c1=O | -5 | 98 | i | 6 | . | .
O=C(Nc1ccc(NC(=O)C2CC2)nc1)c1cccnc1 | 4 | 68* | i | 3 | 0 | 102
O=C(NCCc1ccccn1)C(F)(F)C(F)(F)C(F)(F)C(F)(F)C(F)(F)C(F)(F)C(F)(F)C(F)F | 6 | 101 | i | 3 | 1 | .
COc1cccc(C(C)(O)c2nc(-c3ccc(F)cc3OC)cs2)c1 (centres undefined) | -18 | 98 | i | . | . | .
SMILES | NOD2 RIPK2 PPI | ABCB6 inh 2 | Myeloid diff 2 | TLR9-MyD88 block | TLR4-MyD88 BLA | ABCB6 blocker 1
Cc1ccccc1N(Cc1ccccc1F)S(C)(=O)=O | -12 | 63* | i | 4 | -10 | 99
Cc1ccc(CN(C(=O)c2csnn2)C(C(=O)NC2CCCC2)c2ccco2)cc1 (centres undefined) | 3 | 73* | i | -7 | . | 99
COc1ccc(CN(CCCN2CCOCC2)C(=O)Nc2ccccc2)cc1OC | -2 | 68* | i | 2 | 7 | 98
CC(C)C(=O)N1CCCCCCN1C(=O)C(C)C | 6 | 99 | i | 11 | . | .
C[C@H](N=C1NS(=O)(=O)c2ccccc21)C(=O)OCc1cc([N+](=O)[O-])cc2c1OCOC2 | -1 | 96 | i | 8 | . | .
CS(=O)(=O)c1ccc(C(=O)CN2C(=O)NC3(CCCc4ccccc43)C2=O)cc1 (centres undefined) | 1 | 93 | i | 0 | . | .

High-throughput results (PubChem BioAssay)
